# Records with an inconclusive call do not appear. Values without a mark were called inactive. Active and inactive are the calls of the source. The call rests on the fitted dose curve; in most records, active means well fitted curve in the direction sought with a large enough effect; inconclusive means small, poorly fitted or top-dose-only effect, or another doubt; inactive means no such curve, though single readings can be large; an effect the other way counts as inactive or inconclusive.
# Tests used:
# [1] = Quantitative High-Throughput drug screen in 47 multiple myeloma cell lines against the NCATS MIPE library collection: KMS21BM_JCRB cell viability assay (AID 1918974); settings: ATP luminescence, 48 h; viability: at 45.8 µM unless noted
# How it was run: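 Approved and investigational drugs from MIPE 4.0 were added by pin tool to 500 cells per well. After 48 hours at 37C, ATP-based CellTiter-Glo luminescence indicated remaining viability.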
# [2] = Quantitative High-Throughput drug screen in 47 multiple myeloma cell lines against the NCATS MIPE library collection: OCIMY1_PLB cell viability assay (AID 1918979); further: nearly all actives have a fitted effect of over 35% in size;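 on viability: series mostly up to about 46 µM; 100% = DMSO-only wells and 0% = cell-free media-only wells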
# How it was run: (§1)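 Cells were exposed to library compounds for 48 hours, after which ATP was measured by CellTiter-Glo. Signal was taken as median relative luminescence units.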
# [3] = Quantitative High-Throughput drug screen in 47 multiple myeloma cell lines against the NCATS MIPE library collection: MM1S_ATCC cell viability assay (AID 1918980); further: nearly all actives have a fitted effect of over 45% in size
# How it was run: as §1
# [4] = Quantitative High-Throughput drug screen in 47 multiple myeloma cell lines against the NCATS MIPE library collection: KMS28PE_JCRB cell viability assay (AID 1918983); further: nearly all actives have a fitted effect of over 35% in size
# How it was run: as §1
# [5] = Quantitative High-Throughput drug screen in 47 multiple myeloma cell lines against the NCATS MIPE library collection: L363_DSMZ cell viability assay (AID 1918984); further: nearly all actives have a fitted effect of over 40% in size
# How it was run: as §1
# [6] = Quantitative High-Throughput drug screen in 47 multiple myeloma cell lines against the NCATS MIPE library collection: OCIMY7_PLB cell viability assay (AID 1918987); settings: OCI-MY7 myeloma viability, CellTiter-Glo ATP, 48 h; viability (% of DMSO): at 45.8 µM; further: nearly all actives have a fitted effect of over 65% in size
# How it was run: as §1
# [7] = Quantitative High-Throughput drug screen in 47 multiple myeloma cell lines against the NCATS MIPE library collection: U266_ATCC cell viability assay (AID 1919864); further: nearly all actives have a fitted effect of over 35% in size
# How it was run: as §1
# [8] = Quantitative High-Throughput drug screen in 47 multiple myeloma cell lines against the NCATS MIPE library collection: XG6_PLB cell viability assay (AID 1919865); further: nearly all actives have a fitted effect of over 40% in size
# How it was run: as §1
# [9] = Quantitative High-Throughput drug screen in 47 multiple myeloma cell lines against the NCATS MIPE library collection: XG1_PLB cell viability assay (AID 1919866); further: nearly all actives have a fitted effect of over 35% in size
# How it was run: as §1
# [10] = Quantitative High-Throughput drug screen in 47 multiple myeloma cell lines against the NCATS MIPE library collection: VP6_DJ cell viability assay (AID 1919867); further: nearly all actives have a fitted effect of over 40% in size
# How it was run: as §1
# [11] = Quantitative High-Throughput drug screen in 47 multiple myeloma cell lines against the NCATS MIPE library collection: NCIH929_DSMZ cell viability assay (AID 1918978); further: nearly all actives have a fitted effect of over 35% in size
# How it was run: as §1
# [12] = Quantitative High-Throughput drug screen in 47 multiple myeloma cell lines against the NCATS MIPE library collection: MM1R_ATCC cell viability assay (AID 1918981); further: nearly all actives have a fitted effect of over 35% in size
# How it was run: as §1
# [13] = Quantitative High-Throughput drug screen in 47 multiple myeloma cell lines against the NCATS MIPE library collection: OCIMY5_PLB cell viability assay (AID 1918988); further: nearly all actives have a fitted effect of over 65% in size
# How it was run: as §1
# [14] = Quantitative High-Throughput drug screen in 47 multiple myeloma cell lines against the NCATS MIPE library collection: OPM1_PLB cell viability assay (AID 1918989); further: nearly all actives have a fitted effect of over 40% in size
# How it was run: as §1
# [15] = Quantitative High-Throughput drug screen in 47 multiple myeloma cell lines against the NCATS MIPE library collection: MMM1_PLB cell viability assay (AID 1918976); further: nearly all actives have a fitted effect of over 35% in size
# How it was run: as §1
# [16] = Quantitative High-Throughput drug screen in 47 multiple myeloma cell lines against the NCATS MIPE library collection: MOLP8_DSMZ cell viability assay (AID 1918977); further: nearly all actives have a fitted effect of over 45% in size
# How it was run: as §1
# [17] = Quantitative High-Throughput drug screen in 47 multiple myeloma cell lines against the NCATS MIPE library collection: LP1_DSMZ cell viability assay (AID 1918982); further: nearly all actives have a fitted effect of over 35% in size
# How it was run: as §1
# [18] = Quantitative High-Throughput drug screen in 47 multiple myeloma cell lines against the NCATS MIPE library collection: KMS26_JCRB cell viability assay (AID 1918975); further: nearly all actives have a fitted effect of over 45% in size;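 on viability (% of DMSO): 100% = DMSO-treated wells and 0% = wells with media only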
# How it was run: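 Viability readout: CellTiter-Glo luminescence following 5 min room-temperature incubation with reagent. Prior exposure: 48 h, 37C, humidified 5% CO2, 500 cells per well.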
# [19] = Quantitative High-Throughput drug screen in 47 multiple myeloma cell lines against the NCATS MIPE library collection: KMS34_JCRB cell viability assay (AID 1918985); further: nearly all actives have a fitted effect of over 40% in size
# How it was run: as §1
# [20] = Quantitative High-Throughput drug screen in 47 multiple myeloma cell lines against the NCATS MIPE library collection: SKMM1_PLB cell viability assay (AID 1919863); settings: SKMM1 myeloma viability, CellTiter-Glo ATP, 48 h; viability: active compounds read low; further: nearly all actives have a fitted effect of over 35% in size; on viability: series mostly up to about 46 µM
# How it was run: as §1
# Potency means the concentration at half of the fitted maximal effect.
compound,measurement,setting,value
CC1(C)S[C@H]2[C@H](NC(=O)[C@@H](N)c3ccc(O)cc3)C(=O)N2[C@@H]1C(=O)O,Potency,[1],0.296 µM (active)
same,Potency,[2],inactive
same,Potency,[3],5.9 µM (active)
same,Potency,[4],18.7 µM (active)
same,Potency,[5],2.64 µM (active)
same,Potency,[6],3.72 µM (active)
same,Potency,[7],11.8 µM (active)
same,Potency,[8],2.64 µM (active)
same,Potency,[9],1.32 µM (active)
same,Potency,[10],0.0743 µM (active)
CN(C)Cc1cccc(N=C(c2ccccc2)c2c(O)[nH]c3cc(C(=O)N(C)C)ccc23)c1,Potency,[1],9.35 µM (active)
same,Potency,[11],18.7 µM (active)
same,Potency,[2],inactive
same,Potency,[3],16.6 µM (active)
same,Potency,[12],4.69 µM (active)
same,Potency,[4],18.7 µM (active)
same,Potency,[5],8.33 µM (active)
same,Potency,[6],0.935 µM (active)
same,Potency,[13],10.5 µM (active)
same,Potency,[14],18.7 µM (active)
same,Potency,[7],18.7 µM (active)
same,Potency,[8],18.7 µM (active)
same,Potency,[9],16.6 µM (active)
NC(=O)c1ccc2nc(-c3ccc(Oc4ccc(Cl)cc4)cc3)[nH]c2c1,Potency,[1],18.7 µM (active)
same,Potency,[11],0.0235 µM (active)
same,Potency,[14],6.62 µM (active)
same,Potency,[7],inactive
same,Potency,[10],6.62 µM (active)
O=C1NC(=O)C(=Cc2ccc(-c3ccc(F)cc3)o2)S1,Potency,[1],2.09 µM (active)
same,Potency,[15],11.8 µM (active)
same,Potency,[16],inactive
same,Potency,[12],2.09 µM (active)
same,Potency,[5],3.72 µM (active)
same,Potency,[7],inactive
same,Potency,[8],18.7 µM (active)
same,Potency,[10],14.8 µM (active)
CCN(CC)CCOc1ccc(C(=C(Cl)c2ccccc2)c2ccccc2)cc1,Potency,[1],18.7 µM (active)
same,Potency,[15],inactive
same,Potency,[16],inactive
same,Potency,[2],inactive
same,Potency,[12],inactive
same,Potency,[17],inactive
same,Potency,[4],inactive
same,Potency,[14],inactive
same,Potency,[7],16.6 µM (active)
CO[C@@H](C(=O)N1Cc2[nH]nc(NC(=O)c3ccc(N4CCN(C)CC4)cc3)c2C1)c1ccccc1,Potency,[1],1.87 µM (active)
same,Potency,[11],11.8 µM (active)
same,Potency,[2],inactive
same,Potency,[3],20.9 µM (active)
same,Potency,[12],20.9 µM (active)
same,Potency,[4],6.62 µM (active)
same,Potency,[5],18.7 µM (active)
same,Potency,[6],0.332 µM (active)
same,Potency,[13],6.62 µM (active)
same,Potency,[14],8.33 µM (active)
same,Potency,[8],20.9 µM (active)
CCn1c(C(=O)N(C2CC2)C2CC2)cc2c3c(ncn3C)c(Nc3cc(C)n(C)n3)nc21,Potency,[1],inactive
same,Potency,[18],inactive
same,Potency,[2],inactive
same,Potency,[3],inactive
same,Potency,[12],inactive
same,Potency,[17],inactive
same,Potency,[19],inactive
same,Potency,[14],20.9 µM (active)
same,viability,[20],128%
same,Potency,[8],13.2 µM (active)
same,Potency,[10],29.6 µM (active)
CC(C)C(=O)Oc1ccc(CO)cc1[C@H](CCN(C(C)C)C(C)C)c1ccccc1,Potency,[1],inactive
same,Potency,[11],inactive
same,Potency,[2],inactive
same,Potency,[3],inactive
same,Potency,[12],inactive
same,Potency,[17],inactive
same,Potency,[19],18.7 µM (active)
same,Potency,[14],inactive
same,Potency,[9],inactive
COC1CCC(N(C(=O)C2CCC(C)CC2)c2cc(C3=CCCCC3)sc2C(=O)O)CC1 (stereo not given),Potency,[1],inactive
same,Potency,[18],inactive
same,Potency,[11],23.5 µM (active)
same,Potency,[2],inactive
same,Potency,[3],inactive
same,Potency,[17],inactive
same,Potency,[5],inactive
same,Potency,[13],11.8 µM (active)
same,Potency,[7],inactive
same,Potency,[8],23.5 µM (active)
same,Potency,[9],20.9 µM (active)
same,Potency,[10],14.8 µM (active)
NC(=O)NN=Cc1ccc([N+](=O)[O-])o1,Potency,[1],5.9 µM (active)
same,Potency,[16],inactive
same,Potency,[4],inactive
same,Potency,[5],23.5 µM (active)
same,Potency,[19],inactive
same,viability,[20],122%
same,Potency,[10],14.8 µM (active)
Oc1ccc(C2=Cc3ccc(O)cc3OC2)cc1,Potency,[1],2.35 µM (active)
same,Potency,[18],8.33 µM (active)
same,Potency,[15],5.26 µM (active)
same,Potency,[16],2.35 µM (active)
same,Potency,[11],2.09 µM (active)
same,Potency,[3],3.32 µM (active)
same,Potency,[4],18.7 µM (active)
same,Potency,[19],0.662 µM (active)
same,Potency,[6],1.32 µM (active)
same,Potency,[13],2.96 µM (active)
same,Potency,[14],1.48 µM (active)
same,Potency,[20],11.8 µM (active)
same,Potency,[7],5.9 µM (active)
same,Potency,[8],1.32 µM (active)
O=C(O)c1ccc(-c2c[nH]c3ncc(-c4ccccc4)cc23)cc1C1CCCC1,viability,[1],272% (active)
same,Potency,[18],inactive
same,Potency,[16],inactive
same,Potency,[2],inactive
same,Potency,[17],inactive
same,Potency,[19],14.8 µM (active)
same,Potency,[6],8.33 µM (active)
same,viability,[20],132%
same,Potency,[7],inactive
CN1CCN(CCOc2cc(OC3CCOCC3)c3c(Nc4c(Cl)ccc5c4OCO5)ncnc3c2)CC1,Potency,[1],1.87 µM (active)
same,Potency,[16],16.6 µM (active)
same,Potency,[2],inactive
same,Potency,[5],14.8 µM (active)
same,Potency,[6],18.7 µM (active)
same,Potency,[13],18.7 µM (active)
same,Potency,[14],20.9 µM (active)
same,Potency,[8],5.26 µM (active)
same,Potency,[9],18.7 µM (active)
same,Potency,[10],4.18 µM (active)
Cc1[nH]c(C=C2C(=O)Nc3ccc(S(=O)(=O)Cc4c(Cl)cccc4Cl)cc32)c(C)c1C(=O)N1CCC[C@H]1CN1CCCC1,Potency,[1],4.69 µM (active)
same,Potency,[18],23.5 µM (active)
same,Potency,[15],23.5 µM (active)
same,Potency,[16],16.6 µM (active)
same,Potency,[11],8.33 µM (active)
same,Potency,[2],26.4 µM (active)
same,Potency,[12],20.9 µM (active)
same,Potency,[17],23.5 µM (active)
same,Potency,[5],2.35 µM (active)
same,Potency,[19],20.9 µM (active)
same,Potency,[13],14.8 µM (active)
same,Potency,[14],8.33 µM (active)
same,Potency,[20],20.9 µM (active)
same,Potency,[7],23.5 µM (active)
same,Potency,[8],8.33 µM (active)
same,Potency,[9],5.26 µM (active)
same,Potency,[10],8.33 µM (active)

# Source: PubChem BioAssay (NCATS)
